From PubChem BioAssay
TDP43 rescue = rescues yeast growth from TDP-43 toxicity; TDP-43 expressing yeast growth rescue, BacTiter-Glo, 24 h; Potency, µM (doses to about 46.1 µM), most hits filed as activators; hit rate 1.8% among 410,000; AID 652104; further: nearly all actives have a fitted effect of over 50% in size
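Cell-based yeast growth screen: TDP-43 expression induced in galactose, inoculum OD600=0.02 after raffinose pregrowth to mid-log. Read-out BacTiter-Glo luminescence at 24 hr, 30 deg C; inhibition of toxicity seen as signal increase.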
FUS yeast rescue = FUS proteinopathy suppression in yeast; S. cerevisiae FUS-expressing, growth rescue, OD600, 24 h; Potency, µM (titrated, usually from 76.6 µM), most hits filed as activators; hit rate 0.24% among 390,000; AID 1347120; further: nearly all actives have a fitted effect of over 55% in size
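Quantitative HTS measuring growth restoration of FUS-toxic yeast. Galactose-induced cells (OD 0.005) were exposed 24hr at 30C to compounds at several concentrations, then absorbance at 600 nm was recorded.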
Abeta rescue = A-beta toxicity reversal in yeast. yeast expressing A-beta42, growth rescue, OD600, 48 h; response scale: 0% DMSO, 100% iron-clioquinol control. Potency, µM (doses to about 46.1 µM), actives largely listed as activators. hit rate 0.063% among 410,000; further: nearly all actives have a fitted effect of over 55% in size
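Growth rescue measured by 600 nm absorbance after 48 h yeast culture at 30 C with compound. Values normalized between DMSO and an equimolar ferric chloride plus clioquinol control.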
aSyn yeast inh = alpha-synuclein toxicity inhibition in yeast; hit rate 0.14% among 370,000; Yeast expressing alpha-synuclein, growth rescue, BacTiter-Glo, 24 h; Potency, µM (top dose mostly 46.1 µM), actives largely listed as activators; further: nearly all actives have a fitted effect of over 65% in size
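Galactose-induced alpha-syn yeast (OD600=0.02, raffinose-pregrown) + pinned cpd, 24 hr, 30 deg C; growth by BacTiter-Glo luminescence. Growth restoration scores as activation.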
Numbers stand for hits; i = inactive; ? = inconclusive; nt = no result given; [ ] = dose if it differs, or a comment. Hits are enriched below; roughly 2.1% of the tested compounds scored in any of these assays. The call rests on the fitted dose curve; in most records, active means well fitted curve in the direction sought with a large enough effect; inconclusive means small, poorly fitted or top-dose-only effect, or another doubt; inactive means no such curve, though single readings can be large; an effect the other way counts as inactive or inconclusive.

SMILES	TDP43 rescue	FUS yeast rescue	Abeta rescue	aSyn yeast inh
COc1ccc(CNC2CCC23CCC(c2ccccc2)CC3)cc1OC (stereo not given)	nt	i	nt	nt
COC(=O)[C@]12C[C@H](CC(=O)NCC3CCCCC3)C(=O)N(Cc3cccc4ccccc34)C1=C[C@H](C(C)(C)C)O[C@@H]2C	nt	i	nt	nt
CCOc1ccc(CCNC(=O)c2cc3sccc3n2CC)cc1OC	nt	i	nt	nt
CC(C)C[C@H]1COc2cc(F)ccc2S(=O)(=O)N1C	nt	i	nt	nt
Clc1ccc(OCc2nnc(-c3ccccc3Br)o2)cc1	i	i	i	i
COc1ccc(CNc2oc(COc3ccc(Cl)cc3)nc2C#N)cc1	?	nt	i	i
C[C@H]1C2CC(OC(=O)Nc3ccc4c(c3)OCO4)C(C2)[C@H]2CCCCN21 (stereo not given in full)	nt	i	nt	nt
Cc1ccc(Nc2ccccc2)cc1	i	i	i	i
Cc1ccccc1OCC(=O)Nc1ccc(S(=O)(=O)N(Cc2ccccc2)c2ccccc2)cc1	i	i	i	nt
N/C(=N\OC(=O)CCC1CCCC1)c1cccc([N+](=O)[O-])c1	20µM	i	i	i
Cc1c(C(=O)N(Cc2ccc(N(C)C)cc2)CC2CCCO2)oc2ccc(Br)cc12 (stereo not given)	i	i	i	nt
Cc1cc(OCc2cc(C(=O)NC(C)c3cnn(C)c3)no2)cc(C)c1Cl (stereo not given)	31.6µM	i	i	?
COc1cccc(-c2nn(C)c3sc(C(=O)Nc4ccc5c(c4)OCCO5)cc23)c1	i	i	i	i
COc1ccc(-n2c(SCC(=O)Nc3ccc(Oc4ccccc4)cc3)nnc2-c2cccnc2)cc1	nt	i	nt	nt
Cc1ccc(S(=O)(=O)N2CCSC2)cc1C	i	0.89µM	i	i
O=S(=O)(N[C@@H]1CCCC[C@H]1N1CCOCC1)c1ccc(Cl)cc1	nt	i	nt	nt
CC(SC#N)C(=O)C12CC3CC(CC(C3)C1)C2 (stereo not given)	11.2µM	i	i	i
CCOc1nc(NC2CCCC2)nc(N2CCC(C)CC2)n1	18µM	i	?	i
CC(C)c1ccc(Nc2ncnc3c2nc2n3CCCC2)cc1	14µM	i	i	nt
O=S(=O)(c1ccccc1Br)N1CCN(c2ncccn2)CC1	12.6µM	i	i	?
O=C(CC1CC2CCC1C2)Nc1nc(-c2ccccn2)cs1 (stereo not given)	17.8µM	i	14.1µM	25.1µM
C=CCn1c(SCc2ccc3nonc3c2)nnc1-c1cccs1	17.8µM	i	i	i
Cc1ccc2oc(-c3ccc(NC(=O)COc4ccccc4)cc3O)nc2c1	nt	nt	nt	i
O=C(CSc1nnc(-c2cccs2)o1)Nc1cccc2ccccc12	nt	i	nt	nt
Cc1cc(N(C)Cc2ccccc2)n2nc(-c3ccc(C(C)(C)C)cc3)nc2n1	16µM	?	i	nt
SMILES	TDP43 rescue	FUS yeast rescue	Abeta rescue	aSyn yeast inh
O=C(COC(=O)c1cc(-c2ccc(F)cc2)nc2ccccc12)NCC1CCCO1 (stereo not given)	14.1µM	i	i	i
Cc1ccc(-c2nc3cc(N)ccc3o2)cc1	i	i	i	i
O=C(c1ccc2c(Cl)c3c(nc2c1)CCCC3)N1CCN(c2ccc(F)cc2)CC1	15.8µM	i	i	i
COc1ccc(C2=CC(=O)C[C@H](c3ccc4c(c3)OCO4)C2)cc1	11.2µM	i	i	i
CC(C)CNC(=O)CSc1ccc(S(=O)(=O)N(C)C2CCCCC2)cn1	i	i	i	i
CCOc1ccc(CNC(=O)C2CCN(S(=O)(=O)N3CCCCC3)CC2)cc1	i	i	i	nt
CCC(=O)N1N=C(c2cccs2)CC1c1ccc(C)cc1 (stereo not given)	20µM	i	i	i
Cc1ccccc1-c1nnc2c3ccccc3c(C)nn12	i	i	i	i
O=C(Nc1cccc(Cl)c1)c1ccc2nc(Cc3ccccc3)oc2c1	i	i	i	nt
CC(C)c1ccc(NC(=O)CSc2nnc(-c3ccccc3)n2C)cc1	nt	nt	nt	i
O=C(c1ccc([N+](=O)[O-])cc1)N1CCc2ccccc2C1	i[0.397 µM]	i	i	i
c1ccc2c(-c3csc(-c4ccncc4)n3)c[nH]c2c1	3.98µM	i	i	i
COC(=O)c1c(SCC(=O)Nc2ccccc2OC)[nH]c2ccccc2c1=O	i	i	i	nt
CC(C)NC(=S)N/N=C/c1ccc(C(C)(C)C)cc1	i	i	5.6µM	i
COc1ccc(-c2nn(C)c3sc(C(=O)N4CCOCC4)cc23)cc1OC	i	i	i	i
COc1ccc(Oc2cnn(-c3ccccc3)c(=O)c2Br)cc1	13µM	i	i	i
CCC1CCCCN1C(=O)Cn1c(=O)n(CCCCCC(=O)NCc2ccccc2Cl)c(=O)c2sccc21 (stereo not given)	i	i	i	nt
C#CCOCCOCCOCCNc1nc(N2CCN(C(=O)CCCCCCCCCCNC(=O)[C@@H](CCSC)n3cc(CCO)nn3)CC2)nc(N2CCN(C(=O)CCCCCCCCCCNC(=O)[C@H](CCCN=C(N)N)n3cc(C[C@@H](C)CC)nn3)CC2)n1	i	10µM	i	i
CCC(=O)N1N=C(c2cccs2)CC1c1ccc(OC)cc1 (stereo not given)	?	i	i	i
C/C(=N\OC(=O)C1CC1)C1CC1c1ccc(F)cc1 (stereo not given)	?	i	i	i
O=C(/C=C/c1ccccc1)N1CCC(c2ccccc2)C1 (stereo not given)	11µM	nt	i	i
COc1cc(/C=C(/C#N)C(=O)NCc2ccccc2)cc(OC)c1OC	20µM	i	i	?
Cc1ccc(S(=O)(=O)N2CCN(c3nc(C(N)=O)nc4ccccc34)CC2)cc1	nt	nt	nt	i
O=C(c1ccccc1)C(I)(I)N1CCOCC1	nt	nt	nt	i
COc1cccc(/C(=N/O)C2CC2c2ccc(Cl)cc2)c1 (stereo not given)	16µM	i	i	i
SMILES	TDP43 rescue	FUS yeast rescue	Abeta rescue	aSyn yeast inh
COc1ccccc1NC(=O)CSc1nnc(C2CCCCC2)o1	17.8µM	i	?	i
CCCCCOC(=O)Cc1c(O)c2ccccc2n(C)c1=O	11µM	i	i	i
Nc1nc(Cl)nc2c1ncn2[C@@H]1O[C@H](COP(=O)(O)OP(=O)(O)OP(=O)(O)O)[C@@H](O)[C@H]1O	nt	nt	nt	21µM
C[C@@H]1CC=C[C@@H]2[C@H]1C(=O)N(Cc1ccccc1)[C@H]2c1ccccc1Br	11µM	i	i	i
O=C(C[n+]1cccc(Br)c1)c1ccc2c(c1)CCCC2	nt	nt	nt	i
CN(C(=S)NC(=O)C12CC3CC(CC(C3)C1)C2)c1ccc(O)cc1	18µM	i	i	i
CCOC(=O)[C@]12CCC=C1N(CCC1=CCCCC1)C(=O)[C@H](CC(=O)NCCCOC)C2	i	i	i	i
Cc1ccc(S(=O)(=O)Nc2ccc(SC(F)F)cc2)c(C)c1	i	nt	i	18µM
COC(=O)c1ccc2nc(-c3ccc(OC)c(OC)c3)c(Cc3ccc(C)cc3)n2c1	22µM	i	i	i
CCOC(=O)C1CCCN(C2CC(=O)N(c3ccc(C(C)C)cc3)C2=O)C1 (stereo not given)	35µM	i	i	i
N#Cc1cc(-c2ccccc2)oc1/N=C/c1ccccc1O	i	i	i	i
C[C@H](c1ccccc1)N1C[C@@H](COCc2ccccc2)Oc2cc(N3CC[C@@H](O)C3)ccc2S1(=O)=O	28.2µM	i	i	i
COC(=O)c1ccc(-n2c(C)cc(C(=O)CSc3cccc[n+]3[O-])c2C)cc1	14µM	i	i	?
CN(C)c1ccc(C(=C2c3ccccc3-c3ccccc32)c2ccc(N(C)C)cc2)cc1	nt	nt	nt	i
